Hits are enriched below; roughly 3.7% of the tested compounds scored in any of these assays.
ClpP mod: qHTS Assay for Activators of ClpP | purified B. subtilis ClpP, FRET peptide cleavage, 20 min | Potency, µM (top dose mostly 57.5 µM), for the others: at the highest dose activity change, negative = active | 1.9% of 340,000 active | ATP-dependent Clp protease proteolytic subunit (Bacillus subtilis (strain 168)), P80244; active = well fitted falling curve with a large enough effect; inconclusive = small, poorly fitted or top-dose-only effect; inactive = no such curve, though single readings can be large or run the other way; note: potency is the fitted concentration of half-maximal effect; the source files actives as falling curves though it sought activators and does not explain the sign; nearly all actives have a fitted effect of over 65% in size
Target sequence (P80244 whole entry, looked up): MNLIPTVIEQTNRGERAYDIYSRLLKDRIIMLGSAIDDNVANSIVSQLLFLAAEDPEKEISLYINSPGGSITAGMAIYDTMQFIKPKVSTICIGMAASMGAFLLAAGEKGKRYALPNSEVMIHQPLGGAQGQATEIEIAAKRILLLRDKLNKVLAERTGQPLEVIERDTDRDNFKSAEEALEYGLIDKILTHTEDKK
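Buffer: 100 mM Tris/HCl pH8, 100 mM KCl, 0.05% low protease BSA, 2.5% glycerol, 0.01% Tween-20. ClpP 10 microg/mL final; 20 min RT; delta FRET normalized to ADEP and DMSO controls.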
miR-21 act: qHTS Assay for Modulators of miRNAs and/orActivators of miR-21; HeLa miR-21 FLuc reporter, luciferase, 48 h; Potency, µM (highest dose often 38.3 µM), without a hit: at the highest dose activity change, positive = activation, most hits filed as activators; 340,000 tested, under 10 active; AID 2288, 2010;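 note: % of control where 0% means no effect; miR-21 action dims this reporter so a rising signal means less miR-21 action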
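Luminescence from a firefly luciferase reporter carrying a miR-21 binding site downstream, stably expressed under a CMV promoter in HeLa cells that make miR-21 endogenously, reports miRNA modulation after 48 h compound exposure up to approximately 40uM final.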
Nrf2 block: Nrf2 qHTS screen for inhibitors | A549 ARE-Fluc reporter, luciferase luminescence, 18-24 h | Potency, µM (doses to about 46 µM), for inactives: at the highest dose activity change, negative = inhibition, actives largely listed as inhibitors | 2.1% of 360,000 active | AID 504444, 2011; note: potency is the fitted concentration of half-maximal effect; % is set by controls: 0 for no effect and ±100 for the full control effect; nearly all actives have a fitted effect of over 60% in size
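A549 ARE_Fluc cells, 5000/well, 5% FBS OPTI-MEM; compounds in dose-response, 18-24 h at 37 °C/5% CO2; CellTiter-Fluor viability read (Ex 405/Em 525), then BugLite luciferase luminescence = Nrf2 activity.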
Nrf2 activator: qHTS of Nrf2 Activators. AREc32 ARE-luciferase reporter (MCF7-derived line), luminescence, 24 h. Potency, µM (top dose mostly 46.1 µM), for inactives: top-dose activation, usual class: activators. 0.31% of 410,000 active; note: potency is the fitted concentration of half-maximal effect; % of control where 0% means no effect; nearly all actives have a fitted effect of over 65% in size
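Quantitative high-throughput format: AREc32 reporter cells, 1000 per well, received compound by pin transfer and were incubated 24 hr at 37 deg C, 5% CO2, before Steady-Glo luminescence detection.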
IL-2 act: qHTS of IL-2 Activators; IL-2 activation reporter assay, cell-based qHTS; stimulated with anti-CD3/CD4/CD28 beads; in transgenic mouse T cells; activation, % (series mostly up to about 46 µM); 0.065% of 360,000 active; AID 652025, 2013; in the data active = activation above about 50%; inconclusive = mostly about 30% to 49%; note: 0% is about no effect
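Unstimulated transgenic mouse T cells; 60-min compound exposure; bead-based TCR/CD4/CD28 stimulation; 18 h culture, 37 degrees C; dual fluorescence (EGFP, DsRed) plate cytometry.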
A549 tox: Nrf2 qHTS screen for inhibitors: counterscreen for cytotoxicity; AID 504648, 2011; A549 ARE-Fluc cells, CellTiter-Fluor viability, 18-24 h; Potency, µM (series often up to 46 µM), inactives show at the highest dose activity change, negative = cytotoxicity, usual class: inhibitors; 0.16% of 390,000 active; note: potency is the fitted concentration of half-maximal effect; % is set by controls: 0 for no effect and ±100 for the full control effect
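A549 ARE_Fluc cells in 5% FBS OPTI-MEM were exposed to compounds in concentration-response for 18-24 h at 37 deg C. Viability was read by CellTiter-Fluor fluorescence (Ex 405/Em 525) after 30 min, before the luciferase read.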
Starred values were filed as active, the others as inactive; ? = inconclusive; / = no result given; [ ] = another dose, or the depositor's remark. Unless noted, calls come from the whole dose curve; as a rule, active = well fitted curve in the direction sought with a large enough effect; inconclusive = small, poorly fitted or top-dose-only effect, or another doubt; inactive = no such curve, though single readings can be large; an effect the other way counts as inactive or inconclusive.

SMILES | ClpP mod | miR-21 act | Nrf2 block | Nrf2 activator | IL-2 act | A549 tox
CCCn1c2ccccc2c2cnn(CC(=O)N3CCC(C)CC3)c(=O)c21 | 5% | -3% | -6% | 0% | / | 2%
Cc1nc(C)c(-c2csc(Nc3ccc(N)cc3)n2)s1 | 1% | -17% | 21µM* | 22% | -1 | -20%
Cc1nc(N2CCN(C(=O)c3ccc(Cl)cc3)CC2)c(C#N)c2c1COC(C)(C)C2 | ? | 21% | / | 3% | 0 | 3%
O=C(O)CCCn1c(O)c(C=C2N=c3ccccc3=N2)sc1=S | -1% | -5% | -14% | 14µM* | -1 | ?
Clc1ccc(CON/C=N/c2ncnc3sccc23)cc1 | -2% | 7% | 21µM* | 0% | -1 | -11%
Cc1nn(-c2ccccc2)c(C)c1C(=O)OC(C)C(=O)NC1CCCCC1 (centres undefined) | / | / | 18µM* | 1% | -1 | -21%
CCOc1ccc(NC(=O)NCCc2c(C)nn(C)c2C)cc1 | 1% | -1% | / | 0% | / | -1%
O=C(c1cc(-c2ccc(Cl)s2)nc2ccccc12)N1CCCC1 | 32µM* | / | -14% | 0% | -3 | 0%
Nc1nc(N)c(S(=O)(=O)c2ccccc2)c(Nc2ccc(F)cc2)n1 | -6% | 3% | -29% | 1% | / | -1%
O=C(Nc1ccc2ccccc2n1)c1ccccc1 | 0% | -18% | ? | 11µM* | -2 | -3%
O=C(CCN1C(=O)/C(=C/c2ccccc2Cl)SC1=S)NNC(=O)c1ccccc1O | / | -5% | -22% | 0% | 0 | -7%
Cc1cc(C)nc(NC(=S)NC(=O)c2ccccc2F)n1 | / | / | 11% | 4% | 3 | -7%
COc1ccccc1-c1nnc(NC(=O)C(C)C)s1 | 32µM* | -29% | / | ? | 0 | -3%
CSc1ccc(CN2CCN(Cc3ccc([N+](=O)[O-])cc3)CC2)cc1 | 0% | 17% | 8.2µM* | 4% | -1 | -11%
CCOc1cc(-n2cnnn2)c(OCC)cc1NC(=O)c1cnccn1 | -2% | 0% | 2% | 0% | -2 | -3%
CC(=O)NCCn1ccc2ccccc21 | 28µM* | -2% | / | 0% | 1 | 15%
Cn1c(=O)c2c(ncn2Cc2ccccc2)n(C)c1=O | 0% | 4% | -15% | 0% | 2 | -3%
CS(=O)(=O)N1CCN(c2ccc(NC(=O)c3ccc([N+](=O)[O-])o3)cc2)CC1 | 1% | -44% | -9% | ? | 1 | 13µM*
COc1ccc(C2C=C(c3ccc(Br)cc3)Nc3nnnn32)c(OC)c1 (centres undefined) | -12% | -40% | 15µM* | 5% | / | -5%
CCOC(=O)c1ccc(CN(Cc2ccccc2C)S(=O)(=O)c2ccc(C(C)(C)C)cc2)cc1 | 0% | -2% | / | 4% | / | -3%
COc1ccc(-c2nnc(N(C)C(=O)c3ccco3)s2)cc1OC | / | -10% | -2% | 3% | 0 | 5%
COC(=O)c1c(C)sc(-c2c(-c3ccc4c(c3)OCCO4)[nH]c3c2c(=O)[nH]c(=O)n3C)c1O | 1% | 2% | -4% | 3% | / | -2%
Cc1ccc(N2CCN(S(=O)(=O)c3ccc(Cl)s3)CC2C)cc1 (centres undefined) | -7% | 5% | 13µM* | 0% | -1 | -4%
O=C1/C(=C/c2cccs2)SC(=S)N1c1ccccc1 | 1% | -4% | 10µM* | 2% | 6 | ?
O=C(c1ccc(CN2CCc3ccccc3C2)cc1)N1CCN(c2ccccc2)CC1 | 32µM* | 3% | -3% | 0% | -1 | 1%
SMILES | ClpP mod | miR-21 act | Nrf2 block | Nrf2 activator | IL-2 act | A549 tox
COc1ccc(N2CCN(C(=O)COC(=O)c3cccc(S(=O)(=O)Nc4cccc(C)c4)c3)CC2)cc1 | / | / | 26µM* | 0% | -2 | -5%
Cc1noc(C)c1-c1ccc2ncnc(NCc3cccc(F)c3)c2c1 | / | / | ? | / | / | 5%
COc1ccc(CNc2nc3nc(C)cc(C)n3n2)cc1 | ? | -38% | ? | 0% | -1 | -15%
CN(Cc1c(F)cccc1Cl)C(=O)c1cccc(S(=O)(=O)N2CCN(Cc3ccccc3)CC2)c1 | -4% | / | ? | 2% | 0 | 0%
CCCCCc1nc(N)c(C#N)c(-c2ccco2)c1CCCC | 25µM* | 0% | -8% | 5% | 4 | 3%
CC1CCN(CCOc2ccc(OCc3ccccc3)cc2)CC1 | 3.2µM* | -29% | 4% | 0% | -1 | -7%
CC(C)(C)n1nnnc1C(c1cccs1)N(Cc1cccnc1)Cc1ccco1 (centres undefined) | 5% | 9% | 0% | 3% | -4 | -7%
Cc1nc2ccn(Cc3cccnc3)c(=O)c2cc1C(=O)NCc1ccc(Cl)cc1 | 13µM* | 18% | ? | 4% | / | 0%
Cc1c(C)n(CC(O)CN2CCN(C)CC2)c2ccccc12 (centres undefined) | 4% | 0% | -19% | 0% | 1 | -11%
Cc1cc(C)c(-c2csc(NC(=O)/C=C/c3cccs3)n2)c(C)c1 | -19% | ? | 23µM* | 3% | -4 | -16%
COc1ccccc1CNC(=O)c1ccc2c(c1)CCN2S(=O)(=O)c1ccc(Cl)cc1 | 2% | 7% | -18% | -1% | / | 14%
Nc1ccc(C(=O)OCc2nc3ccccc3s2)cc1 | / | -62% | ? | 3% | 2 | 0%
Cc1ccc(N2C(=O)C(CN3CCCCC3)C2c2ccccc2)cc1 (centres undefined) | 16µM* | 0% | 4% | 0% | -3 | -2%
Cc1ccc(OCCSc2nc3ccccc3n2CC(=O)N2CCOCC2)cc1 | -2% | ? | 18µM* | 3% | / | 0%
CCc1ccc(NC(=O)CSc2nnc(-c3nonc3NC(C)=O)n2-c2ccccc2)cc1 | 2% | 4% | -25% | 5% | / | 0%
COc1ccc(-n2c(SCC#N)nnc2-c2ccc(NS(=O)(=O)c3ccc(C)cc3)cc2)cc1 | -3% | -16% | 10µM* | 2% | 0 | -18%
CC(=O)c1c(C)[nH]c(C(=O)OCC(=O)Nc2cccc(S(=O)(=O)N3CCCC3)c2)c1C | 0% | 9% | 15µM* | 5% | 0 | -13%

High-throughput results (PubChem)
